Results published in PubChem BioAssay (Tox21).
Active and inactive are the calls of the source. Calls follow the shape of the dose curve; as a rule, active = well fitted curve in the direction sought with a large enough effect in the repeat runs; inconclusive = weak or mixed curves; inactive = flat fitted curve, though single readings scatter.

Test: qHTS assay to test for compound auto fluorescence at 460 nm (blue) in HepG2 cell free culture (AID 720685)
Details: Cell-free culture medium, blue autofluorescence 405/460 nm; series mostly up to 91.3 µM
Procedure, shortened: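 Cell-free plates of MEM plus 10% FBS received 23 nL compound or DMSO vehicle; blue-channel (405/460 nm) intensity scored against triamterene as reference fluorophore.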

Structure (SMILES) | outcome
CCSC(=O)N1CCCCCC1 | inactive
CC(C)(C)C(=O)CCl | inactive
C=C(C)C(=O)OCC(CC)CCCC (configuration not stated) | inactive
CC[N+](=O)[O-] | inactive
O=C(O)Cc1ccccc1 | inactive
COP(=S)(OC)Oc1ccc(SC)c(C)c1 | inactive
Nc1nc(N)nc(NC2CC2)n1 | inactive
CCNc1nc(Cl)nc(NC(C)C)n1 | inactive
Nc1ccc(N)cc1 | inactive
Cc1ccc(O)c(C)c1 | inactive
CN(C)C(=O)C(c1ccccc1)c1ccccc1 | inactive
C/C=C/c1ccc2c(c1)OCO2 | inactive
Sc1ccccc1 | inactive
Oc1c(Br)cc(Br)cc1Br | inactive
OCCCCO | inactive
Cc1cc(Cl)ccc1OC(C)C(=O)O (configuration not stated) | inactive

Structure (SMILES) | outcome
Nc1cccc(Cl)c1 | inactive
Nc1cc(Cl)cc(Cl)c1 | inactive
CNC(=O)O/N=C/C(C)(C)S(C)(=O)=O | inactive
CN(C)C(=O)Nc1cccc(C(F)(F)F)c1 | inactive
c1ccc2c(c1)CCCC2 | inactive
C[C@]12CC[C@H](O)CC1=CC[C@@H]1[C@@H]2CC[C@]2(C)C(=O)CC[C@@H]12 | inactive
CN1C(=O)CCS(=O)(=O)C1c1ccc(Cl)cc1 (configuration not stated) | inactive
N#Cc1ccccn1 | inactive
OCC(O)CCl (configuration not stated) | inactive
Cc1ccc(N=C=O)cc1N=C=O | inactive
C[C@H]1C(=O)O[C@@H]2CCN3CC=C(COC(=O)[C@](C)(O)[C@]1(C)O)[C@H]23 | inactive
CNC(=O)Oc1cccc2ccccc12 | inactive
CN(C)CCC#N | inactive
Nc1ncc([N+](=O)[O-])s1 | inactive
C=CCN=C=S | inactive

Test: qHTS assay to test for compound auto fluorescence at 535 nm (green) in HepG2 cell free culture (AID 720686)
Details: Cell-free medium, green autofluorescence 485/535 nm; series mostly up to 91.3 µM

Structure (SMILES) | outcome
CCSC(=O)N1CCCCCC1 | inactive
CC(C)(C)C(=O)CCl | inactive
C=C(C)C(=O)OCC(CC)CCCC (configuration not stated) | inactive
CC[N+](=O)[O-] | inactive
O=C(O)Cc1ccccc1 | inactive
COP(=S)(OC)Oc1ccc(SC)c(C)c1 | inactive
Nc1nc(N)nc(NC2CC2)n1 | inactive
CCNc1nc(Cl)nc(NC(C)C)n1 | inactive
Nc1ccc(N)cc1 | inactive
Cc1ccc(O)c(C)c1 | inactive
CN(C)C(=O)C(c1ccccc1)c1ccccc1 | inactive
C/C=C/c1ccc2c(c1)OCO2 | inactive
Sc1ccccc1 | inactive
Oc1c(Br)cc(Br)cc1Br | inactive
OCCCCO | inactive
Cc1cc(Cl)ccc1OC(C)C(=O)O (configuration not stated) | inactive

Structure (SMILES) | outcome
Nc1cccc(Cl)c1 | inactive
Nc1cc(Cl)cc(Cl)c1 | inactive
CNC(=O)O/N=C/C(C)(C)S(C)(=O)=O | inactive
CN(C)C(=O)Nc1cccc(C(F)(F)F)c1 | inactive
c1ccc2c(c1)CCCC2 | inactive
C[C@]12CC[C@H](O)CC1=CC[C@@H]1[C@@H]2CC[C@]2(C)C(=O)CC[C@@H]12 | inactive
CN1C(=O)CCS(=O)(=O)C1c1ccc(Cl)cc1 (configuration not stated) | inactive
N#Cc1ccccn1 | inactive
OCC(O)CCl (configuration not stated) | inactive
Cc1ccc(N=C=O)cc1N=C=O | inactive
C[C@H]1C(=O)O[C@@H]2CCN3CC=C(COC(=O)[C@](C)(O)[C@]1(C)O)[C@H]23 | inactive
CNC(=O)Oc1cccc2ccccc12 | inactive
CN(C)CCC#N | inactive
Nc1ncc([N+](=O)[O-])s1 | inactive
C=CCN=C=S | inactive
